The campaign covered roughly 310,000 compounds. About 14,000 (4.5%) showed an effect of 50% or more. The effect is printed as a negative number. The list comes from a sample in which strong results are over-represented; it also holds similar structures and randomly drawn compounds.
biological target: human ether-à-go-go-related gene (hERG) potassium channel (human, UniProt Q12809); assay: primary screen, population patch clamp on CHO cells stably expressing hERG; higher = less effect of the substance
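Note: peak tail current of the secondary pulse compared with the same well before compound.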

Chain of human ether-à-go-go-related gene (hERG) potassium channel (Q12809 whole entry, looked up): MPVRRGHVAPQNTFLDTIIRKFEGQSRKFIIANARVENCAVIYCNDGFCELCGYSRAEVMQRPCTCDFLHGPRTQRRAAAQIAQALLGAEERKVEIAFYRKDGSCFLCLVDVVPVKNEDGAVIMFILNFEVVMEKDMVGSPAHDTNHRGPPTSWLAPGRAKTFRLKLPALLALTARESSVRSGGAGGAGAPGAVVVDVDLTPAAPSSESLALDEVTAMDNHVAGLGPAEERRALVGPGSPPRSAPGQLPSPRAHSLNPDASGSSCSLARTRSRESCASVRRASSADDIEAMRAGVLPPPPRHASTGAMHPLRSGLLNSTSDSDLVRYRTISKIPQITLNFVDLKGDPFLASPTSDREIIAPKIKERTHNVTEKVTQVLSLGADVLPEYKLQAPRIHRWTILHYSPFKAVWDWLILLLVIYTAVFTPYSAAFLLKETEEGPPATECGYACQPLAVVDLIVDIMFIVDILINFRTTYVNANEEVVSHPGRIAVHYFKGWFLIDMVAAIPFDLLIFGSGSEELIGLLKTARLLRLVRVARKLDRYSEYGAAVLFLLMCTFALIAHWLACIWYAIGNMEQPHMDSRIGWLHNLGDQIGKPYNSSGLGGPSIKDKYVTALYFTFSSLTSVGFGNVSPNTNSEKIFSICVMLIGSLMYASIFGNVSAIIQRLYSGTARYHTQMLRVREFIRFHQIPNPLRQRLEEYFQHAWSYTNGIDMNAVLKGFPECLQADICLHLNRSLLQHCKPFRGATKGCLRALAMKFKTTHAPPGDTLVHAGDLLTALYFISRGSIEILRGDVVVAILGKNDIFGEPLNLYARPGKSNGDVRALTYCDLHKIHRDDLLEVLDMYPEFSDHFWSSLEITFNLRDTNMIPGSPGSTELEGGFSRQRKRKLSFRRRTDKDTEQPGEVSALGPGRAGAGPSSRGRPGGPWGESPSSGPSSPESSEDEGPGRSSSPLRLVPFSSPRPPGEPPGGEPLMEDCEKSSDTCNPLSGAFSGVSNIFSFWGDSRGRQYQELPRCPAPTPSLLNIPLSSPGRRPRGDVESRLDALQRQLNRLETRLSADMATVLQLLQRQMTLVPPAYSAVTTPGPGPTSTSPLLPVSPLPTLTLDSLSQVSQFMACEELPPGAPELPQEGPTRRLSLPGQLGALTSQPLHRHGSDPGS

Structure (SMILES) | hERG current change (%, negative = inhibition) at 10uM
CC1CCCC(C)N1CCCNC(=O)c1ccc2nc(N3CCCCC3)sc2c1 (stereo not drawn) | -38%
Cn1nc(C(=O)NCc2ccc(F)cc2)c2c1-c1ccccc1S(=O)(=O)C2 | -44.9%
c1cncc(CNc2nc(-c3cccnc3)nc3ccccc23)c1 | -25.3%
CCO[C@@H]1OC(C(=O)NCc2ccccc2)=C[C@H](c2cn(C(C)=O)c3ccccc23)[C@H]1CCCO | -82.9%
COc1ccc([C@H]2CC(=O)C=C(c3cccc(Cl)c3)C2)cc1 | -11.8%
COc1ccccc1NS(=O)(=O)c1cccc(C(=O)NC2CCN(Cc3ccccc3)CC2)c1 | -56%
COc1ccc(NC(=O)CSc2nc3ccccc3c(=O)n2C)cc1 | 4.53%
CCc1ccccc1NC(=O)NC(C)c1ccc2c(c1)OCO2 (stereo not drawn) | 14%
O=C(C[n+]1cn(C(F)F)c2ccccc21)c1ccc(Br)cc1.[Br-] | -9.95%
CC(C)C[C@@H](CO)N1CCN(C)CCC1=O | -4.26%
COc1ccc(/C=N/Nc2nc(-c3ccc(Cl)cc3)cc(C(F)(F)F)n2)c(OC)c1 | 2.62%
NC(=O)c1nn(Cc2ccccc2)c(=O)c2ccccc12 | 4.12%
Cc1ccc(OCCN2CCN(CC(O)Cn3c4ccccc4c4ccccc43)CC2)cc1.O=C(O)C(=O)O (stereo not drawn) | -25.1%
CCOC(=O)c1cnc(COc2ccccc2Cl)[nH]c1=O | 16%
COc1ccc([C@H]2CC(=O)C=C(c3cccc(OC)c3)C2)cc1 | -82.1%
O=C(Nc1ccccc1C(F)(F)F)N1CCN(c2ccc3nncn3n2)CC1 | -1.32%
Cc1ccc(C(C(=O)NC2CCCCC2)N(C(=O)c2csnn2)C2CC2)cc1 (stereo not drawn) | -9.75%
CCOC(=O)c1ccccc1NC(=O)c1c(F)c(F)c(F)c(F)c1F | 10.2%
CCOC(=O)C1(CC2CCCCO2)CCN(Cc2nccn2-c2ccc(OC)cc2)CC1 (stereo not drawn) | -5.78%
COCCn1cnnc1SCC(=O)Nc1cccc(S(=O)(=O)N2CCCCCC2)c1 | -60.3%
CCn1c(=N)n(CC(O)COc2cccc(C)c2)c2ccccc21.Cl (stereo not drawn) | -58.6%
Cc1cc(=O)oc2cc(OCC(=O)OCC(=O)N(CCC#N)c3ccccc3)ccc12 | 6.04%
Cc1cc(F)ccc1S(=O)(=O)NCC(c1cccnc1)N1CCc2ccccc21 (stereo not drawn) | -1.61%
COC(=O)c1ccccc1NC(=S)NC(=O)c1ccc2c(c1)OCO2 | 32.6%
Cc1ccc(N2CCN(CCCCN3C(=O)C4CCCN4C3=O)CC2)cc1.Cl (stereo not drawn) | -23.9%

Structure (SMILES) | hERG current change (%, negative = inhibition) at 10uM
CCOc1ncccc1C(=O)Nc1cc(S(=O)(=O)N2CCCCC2)ccc1Cl | 20.5%
COc1ccc(CN2CCN(C(=O)c3ccco3)CC2)cc1OCc1ccccc1 | -51.2%
Cn1c(=O)c2c(nc(SCC(=O)NCC3CCCO3)n2Cc2ccc(F)cc2)n(C)c1=O (stereo not drawn) | -41.6%
CCc1nnc(NC(=O)CSc2nnc3ncccn23)s1 | 19.2%
O=c1c2ccccc2[nH]c(=S)n1CCN1CCCCC1 | -1.11%
O=C(O)c1ccc(/C=C/c2nc3sc4c(c3c(=O)[nH]2)CCC4)cc1 | 14.2%
COc1c(C)cc(C(=O)C2CCCN(Cc3cccc(O)c3)C2)cc1C (stereo not drawn) | -23.9%
COc1ccc(CN2CCN(C3CCOCC3)CC2CCO)c(C)c1C (stereo not drawn) | -12.4%
Cc1ccc(-c2cc(-c3ccc(C)cc3)[n+](-c3ccc(C(=O)O)cc3)c(-c3ccc(C)cc3)c2)cc1.[O-][Cl+3]([O-])([O-])[O-] | 26.5%
O=C1Nc2ccccc2Oc2cc([N+](=O)[O-])cc(Oc3ccccc3)c21 | -24.5%
O=C1CN(C(=O)CCN2CCOCC2)C(c2ccccc2)c2cc(Br)ccc2N1 (stereo not drawn) | -60.5%
Cc1ccc(C(=O)OCC(=O)NNC(=O)COc2ccc(Cl)cc2)c(O)c1 | -2.08%
Cc1ccc(-n2nnnc2SCC(=O)c2c(N)n(C3CC3)c(=O)[nH]c2=O)c(C)c1 | -4.23%
COc1ccc2nc(NC(=O)C(NS(=O)(=O)c3cccs3)C(C)C)sc2c1 (stereo not drawn) | 8.73%
Cc1sc2nc(CN3CCOCC3)nc(N3CCN(S(=O)(=O)c4ccccc4)CC3)c2c1C | -41.6%
CCCCC(=O)Nc1ccc(N2CCN(C(=O)c3ccco3)CC2)cc1 | -18.1%
CCOc1ccc(S(=O)(=O)N2CCCCC2)cc1NC(=O)CSCc1c(C)noc1C | -39.5%
O=C(NCCNC(=O)c1ccc([N+](=O)[O-])cc1)c1ccncc1 | 12%
COc1ccccc1N1CCN(C(=O)CCCCCn2c(=O)[nH]c3ccsc3c2=O)CC1 | -24.7%
O=C(NC1CCCC1)c1cc2nc(-c3ccco3)cc(C(F)(F)F)n2n1 | 20.1%
NC(=O)CSC1=Nc2ccccc2C2=NC(c3ccccc3)C(=O)N12 (stereo not drawn) | 1.61%
COc1ccc(OCC(=O)N2CCC3(CC2)CC(=O)c2ccccc2O3)cc1 | -88.9%
CN1CCC(OC(=O)c2cccc(F)c2)CC1.Cl | -0.186%
C=CCN1C(=O)c2ccc(C(=O)N3CCN(S(=O)(=O)c4cccc([N+](=O)[O-])c4)CC3)cc2C1=O | -30.4%
COc1ccc(OC)c(CN2CCN(C(=O)c3ccco3)CC2)c1.O=C(O)C(=O)O | 0.201%

Structure (SMILES) | hERG current change (%, negative = inhibition) at 10uM
COc1ccc(NS(=O)(=O)c2cnc[nH]2)cc1 | 17.4%
COc1ccc(F)cc1C(=O)C1CCCN(C(=O)c2ccc(C(C)=O)s2)C1 (stereo not drawn) | -4.71%
COc1ccc(NS(=O)(=O)c2ccc(-c3cnc(C4CC4)o3)cc2)cc1OC | 14.6%
C/C(=N\NC(=O)COc1ccc(C)cc1C(C)C)c1ccc(-n2ccnc2)cc1 | -33.4%
O=[N+]([O-])c1ccc(CSc2nc3ccccc3[nH]2)cc1 | -54.2%
CC(NC(=O)c1ccc(NC2=NC3CS(=O)(=O)CC3S2)cc1)c1ccccc1 (stereo not drawn) | 12.9%
Cc1ccc(S(=O)(=O)N2CCCCC2)cc1NC(=O)c1cc(=O)[nH]c2ccccc12 | -6.61%
CCOC(=O)c1c(C)[nH]c(C)c1S(=O)(=O)NCCc1sccc1C | -0.705%
COc1ccc2c(c1)c(C(=O)O)c(C)n2C(C)C | 13.3%
COc1ccc(CNC(=O)C(c2ccco2)N(Cc2cccs2)C(=O)Cc2cccs2)cc1 (stereo not drawn) | 10.6%
CN(C)S(=O)(=O)N1CCN(C(=O)N2CCCCC2)CC1 | 3.64%
Cc1ccc(S(=O)(=O)N2CCN(Cc3cc(=O)n4ccccc4n3)CC2)c(C)c1 | -80.6%
COc1ccc(S(=O)(=O)NCC2CCCN(Cc3cccc(C(C)=O)c3)C2)cc1 (stereo not drawn) | -43.9%
Cc1ccc(CNC(=O)CN2C(=O)COc3ccc(C)cc32)cc1 | -5.06%
COc1ccc(CN2CCCC(CO)(Cc3ccc(F)cc3)C2)c(OC)c1OC (stereo not drawn) | -71.1%
Cc1[nH]c2ccccc2c1C(=O)COC(=O)C(C)C | -6.03%
O=C(NC1CC1)C1=C[C@H](c2ccc(Br)cc2)C[C@H](OCc2ccc(CO)cc2)O1 | -71.1%
Cc1nn(-c2ccccc2)c(C)c1-c1nnc(C(F)(F)F)o1 | 2.32%
CN1CCN(c2nc(Nc3ccc(O)cc3)nc3ccccc23)CC1.Cl | -34.9%
OC(C#CCN1CCCC1)(c1ccccc1)c1cccc(F)c1 (stereo not drawn) | -16.7%
Cc1cc(=O)[nH]c2nnc(-c3ccc(Br)cc3)n12 | 5.99%
O=C(Nc1ccc(Cl)cc1F)c1cccc2ccccc12 | 12.2%
COc1cc2c(cc1OC)C(c1ccccc1Cl)N(C)CC2 (stereo not drawn) | 1.73%
Cn1c(=O)[nH]c2ccc([N+](=O)[O-])nc21 | 9.62%
CC(C)CCCN1CCN=C1Nc1ccccc1 | -3.11%

Structure (SMILES) | hERG current change (%, negative = inhibition) at 10uM
Cc1ccc(CSc2[nH]c(=O)ncc2C)cc1 | 10.7%
O=C(N[C@@H](Cc1ccccc1)C(=O)NC1CCCCC1)c1ccco1 | 6%
O=C(CNC(=O)c1ccccc1)OCc1cc(=O)n2cc(Br)ccc2n1 | -31.6%
Cc1ccc(NC(=O)COC(=O)Cc2c[nH]c3ccccc23)cc1C | -7.15%
CC1=NOC(=O)/C1=C\c1ccc(-c2cccc(Cl)c2)o1 | 10.4%
CCN(CC)CCCNC(=O)c1cn(CC)c2ccc(S(=O)(=O)N3CCc4ccccc4C3)cc2c1=O | -52.9%
COc1ccc(C(=O)N2CCOCC2)cc1S(=O)(=O)N1CCC(C)CC1 | -9.4%
O=C(Cc1cccs1)N/N=C/C=C\c1ccccc1[N+](=O)[O-] | 13.3%
COc1cc(/C=C(\C#N)C(=O)Nc2ccccc2)ccc1OCCN1CCOCC1 | -21.7%
CCc1ccc(CN2CCC(n3nccc3NC(=O)c3ccccc3Cl)CC2)cc1 | -84.4%
Cc1ccccc1OCC(O)CN1CCC(C)CC1.Cl (stereo not drawn) | -34.1%
CC1(C)CC(=O)CC(C2(O)C(=O)N(Cc3ccccc3)c3ccccc32)O1 (stereo not drawn) | 7.55%
CCc1ccc(-c2nc(CSCC(=O)N3CCN(c4ncccn4)CC3)c(C)o2)cc1 | -23.6%
CCn1cc(Br)c(C(=O)Nc2ccc(Cl)cc2Cl)n1 | 7.24%
CS(=O)(=O)N(CCc1ccccc1)CC(=O)NCc1ccco1 | -3.21%
Cn1c(-c2cccc([N+](=O)[O-])c2)cnc1NCc1ccc(C#N)cc1.O=C(O)C(=O)O | -75%
COc1ccc(S(=O)(=O)N(CCC#N)Cc2ccco2)cc1OC | 17.8%
COc1ccc([N+](=O)[O-])cc1NC(=O)COC(=O)Cc1cc(OC)c(OC)c(OC)c1 | -17.8%
CCC1C(=O)CC(c2ccc([N+](=O)[O-])cc2)NC1c1ccc([N+](=O)[O-])cc1 (stereo not drawn) | -76.3%
OC1/C(=C/c2ccccc2C(F)(F)F)N2CCC1CC2 (stereo not drawn) | 9.66%
CCOC(=O)N1CCN(C(=O)c2sc3nc(-c4ccc(F)cc4)cn3c2C)CC1 | -62.1%
CCc1ccc(C(=O)c2cnc3ccc(OC)cc3c2N2CCN(CC)CC2)cc1 | -67.7%
COc1cc2c(cc1OC)C(c1ccc(Br)cc1)NC(=O)C2 (stereo not drawn) | 12.1%
CCOC(=O)C1CCCN(Cc2ccc(OCc3ccccc3)c(OC)c2)C1.O=C(O)C(=O)O (stereo not drawn) | -62.2%
